Results as given in ChEMBL document CHEMBL1961873, “Compounds: GSK PKIS; Assays: Nanosyn kinase panel” (2012).

What was measured:
[1] = target: Mitogen-activated protein kinase 3 (Homo sapiens) (UniProt P27361); details: at 1 µM;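 further: values are mean percent inhibition of MAPK3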
[2] = target: SRSF protein kinase 3 (Homo sapiens) (UniProt Q9UPE1); details: at 0.1 µM
[3] = target: SRSF protein kinase 3 (Homo sapiens) (UniProt Q9UPE1); details: at 1 µM
[4] = target: Mitogen-activated protein kinase 14 (Homo sapiens) (UniProt Q16539); details: at 0.1 µM
Mitogen-activated protein kinase 14 (Homo sapiens), sequence (Q16539 whole entry): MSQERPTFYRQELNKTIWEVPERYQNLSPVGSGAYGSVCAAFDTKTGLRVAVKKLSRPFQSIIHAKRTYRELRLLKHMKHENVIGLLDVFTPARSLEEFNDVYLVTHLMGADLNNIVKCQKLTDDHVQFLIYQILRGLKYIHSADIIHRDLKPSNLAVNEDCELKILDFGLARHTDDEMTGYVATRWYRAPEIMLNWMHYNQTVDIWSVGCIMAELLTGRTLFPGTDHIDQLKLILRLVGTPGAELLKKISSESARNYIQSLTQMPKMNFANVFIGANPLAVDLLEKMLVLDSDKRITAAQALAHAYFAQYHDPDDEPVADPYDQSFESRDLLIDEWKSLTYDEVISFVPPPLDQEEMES

[5] = target: Mitogen-activated protein kinase 14 (Homo sapiens) (UniProt Q16539); details: at 1 µM
[6] = target: Mitogen-activated protein kinase 11 (Homo sapiens) (UniProt Q15759); details: at 0.1 µM
Mitogen-activated protein kinase 11 (Homo sapiens), sequence (Q15759 whole entry): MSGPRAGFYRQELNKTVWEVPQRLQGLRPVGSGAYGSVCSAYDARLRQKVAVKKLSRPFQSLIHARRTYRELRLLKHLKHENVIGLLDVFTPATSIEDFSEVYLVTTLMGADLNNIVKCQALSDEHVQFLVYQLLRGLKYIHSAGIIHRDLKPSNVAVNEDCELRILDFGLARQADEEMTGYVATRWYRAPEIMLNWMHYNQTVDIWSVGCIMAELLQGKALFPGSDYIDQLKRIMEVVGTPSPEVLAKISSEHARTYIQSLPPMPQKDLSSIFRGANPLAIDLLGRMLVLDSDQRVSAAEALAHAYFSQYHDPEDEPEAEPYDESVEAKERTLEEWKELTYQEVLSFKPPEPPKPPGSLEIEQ

[7] = target: Mitogen-activated protein kinase 11 (Homo sapiens) (UniProt Q15759); details: at 1 µM
[8] = target: T1, Mitogen-activated protein kinase 13 (Homo sapiens) (UniProt O15264); details: at 0.1 µM
T1 sequence (whole entry): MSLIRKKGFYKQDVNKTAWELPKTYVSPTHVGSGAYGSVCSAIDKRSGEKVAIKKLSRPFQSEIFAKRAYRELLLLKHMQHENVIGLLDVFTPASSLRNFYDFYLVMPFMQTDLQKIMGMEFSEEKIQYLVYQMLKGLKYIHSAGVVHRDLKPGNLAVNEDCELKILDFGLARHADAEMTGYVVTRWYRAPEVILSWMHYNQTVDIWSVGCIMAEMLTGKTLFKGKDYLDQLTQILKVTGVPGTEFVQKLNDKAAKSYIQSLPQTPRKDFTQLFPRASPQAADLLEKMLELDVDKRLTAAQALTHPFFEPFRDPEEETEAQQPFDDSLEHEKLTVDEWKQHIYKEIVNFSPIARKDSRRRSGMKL

[9] = target: T1, Mitogen-activated protein kinase 13 (Homo sapiens); details: at 1 µM
[10] = target: T2, Mitogen-activated protein kinase 12 (Homo sapiens) (UniProt P53778); details: at 0.1 µM
T2 sequence (whole entry): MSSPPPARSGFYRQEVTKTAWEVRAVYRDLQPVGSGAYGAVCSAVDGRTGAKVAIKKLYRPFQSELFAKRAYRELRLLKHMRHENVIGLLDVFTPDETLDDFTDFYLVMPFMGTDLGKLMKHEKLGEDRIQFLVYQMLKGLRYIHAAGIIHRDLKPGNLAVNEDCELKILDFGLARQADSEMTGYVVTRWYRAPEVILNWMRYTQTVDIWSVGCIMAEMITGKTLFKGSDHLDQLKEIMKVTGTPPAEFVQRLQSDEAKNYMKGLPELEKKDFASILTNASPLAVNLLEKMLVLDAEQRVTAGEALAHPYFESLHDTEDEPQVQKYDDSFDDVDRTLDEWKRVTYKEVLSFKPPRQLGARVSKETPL

Mitogen-activated protein kinase 3 (Homo sapiens), sequence (P27361 whole entry): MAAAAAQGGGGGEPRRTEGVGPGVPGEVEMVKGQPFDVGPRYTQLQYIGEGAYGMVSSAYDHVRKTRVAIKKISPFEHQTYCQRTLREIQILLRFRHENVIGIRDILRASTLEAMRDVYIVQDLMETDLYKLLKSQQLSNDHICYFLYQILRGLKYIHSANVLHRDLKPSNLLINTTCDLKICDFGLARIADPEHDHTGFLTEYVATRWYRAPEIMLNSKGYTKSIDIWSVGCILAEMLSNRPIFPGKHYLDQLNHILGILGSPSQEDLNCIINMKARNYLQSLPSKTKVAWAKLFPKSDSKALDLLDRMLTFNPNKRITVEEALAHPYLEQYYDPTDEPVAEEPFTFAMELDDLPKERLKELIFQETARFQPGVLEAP
SRSF protein kinase 3 (Homo sapiens), sequence (Q9UPE1 whole entry): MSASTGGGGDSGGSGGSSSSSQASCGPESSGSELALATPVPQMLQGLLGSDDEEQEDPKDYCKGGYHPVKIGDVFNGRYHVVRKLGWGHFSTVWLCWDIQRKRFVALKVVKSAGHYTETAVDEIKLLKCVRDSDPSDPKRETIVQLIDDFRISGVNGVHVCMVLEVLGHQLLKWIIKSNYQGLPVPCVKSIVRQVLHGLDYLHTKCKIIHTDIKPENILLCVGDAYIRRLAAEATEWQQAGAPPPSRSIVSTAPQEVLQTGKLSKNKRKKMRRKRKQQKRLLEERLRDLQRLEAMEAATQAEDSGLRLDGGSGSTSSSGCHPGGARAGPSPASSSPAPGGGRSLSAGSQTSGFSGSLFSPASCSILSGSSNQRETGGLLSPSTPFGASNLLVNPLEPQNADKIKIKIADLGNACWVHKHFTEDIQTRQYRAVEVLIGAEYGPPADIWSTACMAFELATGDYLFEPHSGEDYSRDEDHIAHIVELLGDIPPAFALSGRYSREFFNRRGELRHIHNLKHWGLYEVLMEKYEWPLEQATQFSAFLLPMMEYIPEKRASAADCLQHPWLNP

Row | SMILES | inhibition [1] | inhibition [2] | inhibition [3] | inhibition [4] | inhibition [5] | inhibition [6] | inhibition [7] | inhibition [8] | inhibition [9] | inhibition [10]
1 | CNC(=O)c1cccc(C#Cc2cncnc2Nc2ccc(OCc3cccc(F)c3)c(Cl)c2)c1 | 0.63% | -4.28% | -0.55% | -0.67% | 3.2% | 1.64% | 1.73% | -0.77% | -0.49% | 0.07%
2 | CS(=O)(=O)CCNCc1coc(-c2ccc3ncnc(Nc4ccc(OCc5ccccc5)cc4)c3c2)c1 | 4.16% | 0.59% | -0.06% | 3.52% | 5.25% | 1.13% | 5.1% | 1.6% | 1.56% | 1.93%
3 | Cc1cccc2c1NC(=O)/C2=N\Nc1ccc(S(N)(=O)=O)cc1 | 2.55% | 0.51% | 1.03% | 3.09% | 5.54% | 1.05% | 1.3% | 1.89% | 3.48% | -3.68%
4 | COc1ccc(CNC(=O)c2ccc(-c3cc(-c4nnc(C)o4)ccc3C)cc2)cc1 | 1.53% | 2.42% | 6.02% | 19.4% | 66.6% | 10.1% | 46.3% | 1.25% | 2.3% | 0.94%
5 | CC(C)COC(=O)c1ccc2c(c1)/C(=C/Nc1ccc(S(N)(=O)=O)cc1)C(=O)N2 | 13.5% | -1.27% | -1.97% | -0.94% | -2.21% | -0.49% | 7.86% | -1% | 1.38% | 0.22%
6 | CC(C)(CO)CNC(=O)c1ccc2c(c1)/C(=N/Nc1ccc(S(N)(=O)=O)cc1)C(=O)N2 | 16.6% | -0.87% | -1.79% | 2.1% | 1.84% | 2.96% | 9.13% | -0.56% | 0.83% | -0.2%
7 | Fc1ccc(-c2nn3ccccc3c2-c2ccncc2)cc1 | 0.82% | -2.15% | 1.26% | 41.4% | 81.2% | 7.33% | 38.7% | -0.3% | 0.46% | 1.66%
8 | COc1cc2c(cc1Nc1nc(Nc3ccsc3C(N)=O)c3cc[nH]c3n1)N(C(=O)CN(C)C)CCC2(C)C | 3.62% | 0.09% | 3.51% | 4.03% | 10.7% | 5.19% | 8.81% | 2.03% | 9.12% | 1.64%
9 | CNC(=O)c1cncc(/C=C/c2ccccc2Cl)c1 | 2.18% | -0.92% | 2.45% | -6.55% | -0.16% | 2.14% | 2.01% | 1.17% | -0.14% | -1.75%
10 | Fc1cccc(COc2ccc(Nc3ncnc4sc(-c5ccco5)cc34)cc2Cl)c1 | 4.3% | -0.82% | 1.38% | 7.31% | 6.29% | 4.57% | 6.75% | 4.02% | 3.46% | 3.22%
11 | COc1cc(/C=N/Nc2ncnc3[nH]ncc23)ccc1O | 6.69% | 0.77% | 1.87% | 7.26% | 6.91% | 4.13% | 4.56% | 1.51% | 5.72% | 0.15%
12 | CCn1c(-c2nonc2N)nc2ccccc21 | 1.82% | 2.33% | 1.24% | 1.01% | 4.34% | 3.58% | 4.06% | 2.36% | 3.3% | 0.66%
13 | CCN(CC)S(=O)(=O)c1ccc(OC)c(Nc2ncc(-c3ccccc3)o2)c1 | 4.26% | 0.09% | 0.88% | 1.78% | 1.27% | 3.74% | 4.45% | -0.22% | -0.16% | -2.06%
14 | CS(=O)(=O)CCNCc1ccc(-c2ccc3ncnc(Nc4ccc(OCc5ccccc5)c(C(F)(F)F)c4)c3c2)o1 | 3.07% | -3% | -1.24% | 5.55% | 2.96% | 4.3% | 5.41% | 3.67% | 2.13% | 2.6%
15 | COc1ccc(-c2nn3ncccc3c2-c2ccnc(Nc3ccc4c(c3)OCCO4)n2)cc1 | 1.27% | -1.29% | -0.23% | 68.9% | 87% | 48.6% | 75.4% | 0.57% | -1.08% | 0.47%
16 | Fc1ccc(-c2cc(-c3c[nH]nc3-c3ccccn3)ccn2)cc1 | 4.81% | -1.32% | 1.09% | 5.14% | 37% | 5.12% | 12.5% | -1% | 3.97% | 2.24%
17 | FC(F)(F)c1cccc(-c2nn3ncccc3c2-c2ccnc(Nc3ccc4c(c3)OCCO4)n2)c1 | 2.04% | -0.87% | -0.58% | 30% | 73.7% | 14.1% | 52.2% | 0.07% | 3.46% | 3.07%

Row | SMILES | inhibition [1] | inhibition [2] | inhibition [3] | inhibition [4] | inhibition [5] | inhibition [6] | inhibition [7] | inhibition [8] | inhibition [9] | inhibition [10]
18 | CCOc1ccc2c(-c3ccnc(Nc4cccc(C(F)(F)F)c4)n3)cnn2n1 | 2.69% | -2.63% | 1.62% | 3.75% | 1.48% | 5.24% | 2.69% | 1.99% | 0.75% | 0.81%
19 | CCCN(CCS(C)(=O)=O)Cc1ccc(-c2ccc3ncnc(Nc4ccc(OCc5cccc(F)c5)c(Cl)c4)c3c2)o1 | 2.62% | -1.91% | -0.61% | 10.4% | 4.25% | 0.78% | 0.65% | 4.35% | 2.64% | 0.9%
20 | c1cc(-c2cnn3nc(N4CCOCC4)ccc23)nc(NC2CC2)n1 | 3.9% | 2.15% | 9.24% | 6.66% | 16.6% | 3.09% | 13.1% | 6.27% | 19.7% | 0.63%
21 | COC(=O)Nc1nc2ccc(Oc3ccc(NC(=O)Nc4cccc(Cl)c4)cc3)cc2[nH]1 | -0.19% | -1.41% | 1.25% | 7.99% | 12% | 3.94% | 8.82% | 0.49% | -0.38% | 0.03%
22 | Clc1ccc(-c2nn3ncccc3c2-c2ccnc(Nc3ccccc3)n2)cc1 | 0.24% | -0.67% | -1.16% | 46.5% | 82.8% | 13.1% | 58.8% | 0.09% | 1.39% | 2.11%
23 | COC(=O)c1sc(-n2cnc3cc(OC)c(OC)cc32)cc1OCc1ccccc1C(F)(F)F | 2.3% | -0.91% | -2.27% | 2.39% | 9.56% | 6.02% | 8.21% | -0.67% | 4.4% | 0.89%
24 | NS(=O)(=O)c1ccc(Nc2ncc(-c3ccccc3)o2)cc1 | 3.8% | -0.01% | 1.63% | 3.61% | 9.04% | 6.06% | 7.67% | 3.81% | 5.86% | 0.56%
25 | c1ccc(-c2nc3n(c2-c2ccc4c(c2)OCO4)CCC3)nc1 | 2.21% | -1.69% | -1.14% | 4.21% | 13.4% | 0.27% | 2.77% | 1.49% | 2.52% | 1.78%
26 | COc1ccc(-c2cc(-c3c[nH]nc3-c3ccccn3)ccn2)cc1 | 8.82% | -0.83% | 0.75% | 7.92% | 37.2% | 4.7% | 14.1% | 2.12% | 4.1% | 4.31%
27 | CCN1CCC(CC(=O)Nc2n[nH]c3nnc(-c4cccc(F)c4F)cc23)CC1 | 2.9% | -0.22% | 0.53% | 1.3% | 1.76% | 2.75% | 4.66% | 1.08% | 0.01% | 1.4%
28 | CCCN1CCC(c2ccc(Nc3nc(Nc4cc(F)ccc4C(N)=O)c4cc[nH]c4n3)c(OC)c2)CC1 | 13.1% | 0.67% | 25.4% | 1.69% | 11.7% | 6.28% | 14.3% | 0.03% | 5.13% | 1.44%
29 | COc1ccc(-c2oc3ncnc(N)c3c2-c2ccc(NC(=O)Nc3cc(C(F)(F)F)ccc3F)cc2)cc1 | 4.66% | 2.74% | 48.7% | 4.62% | 30.4% | 5.32% | 37.8% | 1.95% | 15.3% | -3.37%
30 | NC(=O)c1sc(-n2cnc3ccc(C(F)(F)F)cc32)cc1OCc1ccccc1Br | 0.62% | -1.67% | -0.41% | 8.95% | 10.3% | 2.71% | 5.44% | -1.12% | 3.69% | 1.64%
31 | CN(C)CCOc1ccc(-c2nc(-c3ccncc3)c(-c3ccc4c(c3)CC/C4=N\O)[nH]2)cc1 | 3.36% | 1.13% | 1.14% | 3.87% | 15.9% | 2.37% | 6.69% | 0.98% | 4.84% | 1.54%
32 | COc1ccc(-c2cc3c(N)ncnc3o2)cc1 | -1.51% | -0.13% | -0.8% | -1.46% | 0.41% | -1.4% | -0.96% | -2.33% | -2.56% | -1.44%
33 | Nc1ncc(-c2cccc(S(N)(=O)=O)c2)c2scc(-c3ccc(F)c(Cl)c3)c12 | 5.48% | -1.03% | 0.1% | 13.9% | 55.9% | 21.8% | 62.3% | 3.01% | 1.94% | 2.88%
34 | COc1cccc(-c2c[nH]c3c(N/N=C/c4ccncc4)ncnc23)c1 | 6.39% | 1.36% | 1.67% | 7.04% | 13.3% | 2.44% | 7.25% | 6.19% | 38.2% | 1.88%
